What all share (assay): NCI-60 one-dose screen, 48 h (100 = growth as untreated, 0 = no growth, -100 = all killed)
Common to all, as to conditions: 10 µM unless noted

Assay [1] deals with SR leukemia.
Assay [2] has as its system RPMI-8226 leukemia.
In assay [3] the test system is OVCAR-8 ovarian.
Assay [4] has as its system OVCAR-5 ovarian.
For assay [5], the system named is OVCAR-4 ovarian.
Assay [6] has as its system SK-OV-3 ovarian.
Assay [7] concerns IGROV1 ovarian.
Assay [8] has as its system HS 578T breast.
For assay [9], the system named is NCI/ADR-RES ovarian.
Assay [10] concerns OVCAR-3 ovarian.

The structures appear in SMILES notation. The panel holds about 83,000 compounds, 20% with a hit somewhere; the sample as a whole holds those more often.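 Results are percent growth after 48 hours of single-concentration exposure. 100 means growth as in untreated cells, lower positive values show inhibition; negative values down to -100 show cell death.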 A number with no mark means an inactive call. Calls of active or inactive are those of the source. Rule for the calls: active = growth percent below 10; inactive = the rest.

Regarding `O=CNc1cc(Cl)cc(Cl)c1`, the growth in assay [1] is 90.3%; in [2] it was 99.1%; in assay [3] it was 99.8%; in assay [4] it was 97.5%; in [5] it was 113%; in assay [6] it was 115%. The growth in [7] is 103%; in [8] it was 111%; in [9], 108%.
As to `O=C(O)c1cn(C2CC2)c2cc(N3CCN(C(=O)C[n+]4cccc5ccccc54)CC3)c(F)cc2c1=O`, the growth in assay [1] was 15.6%; in [2], 61.1%; in [3], 74.1%; in [4] it was 100%; in assay [5] it was 54.5%; in assay [6], 106%. Moreover, the growth in assay [10] was 51.1%; in [8], 84.9%; in assay [9], 93.8%.
With `COc1ccc(-c2nc(N=Nc3c(O)[nH]c4ccccc34)nc(N3CCOCC3)c2C#N)cc1`, the growth in assay [1] was 41.7%; in assay [2], 60.2%; in assay [3], 44.2%; in [4], 81.9%; in assay [5], 59.5%; in assay [6] it was 66.8%. The growth in [10] is 67.4%; in assay [8], 47.5%; in assay [9] it was 59.7%.
Regarding `C=C(C)[C@H]1CC/C(C)=C/CC[C@]2(C)O[C@H]2CC/C(COC(=O)[C@@H](OC(C)=O)[C@H](NC(=O)c2ccccc2)c2ccccc2)=C\[C@@H]1O`, the growth in assay [1] was 51.2%; in assay [2], 54.8%; in assay [3], 93.9%; in [4] it was 106%; in assay [5], 85.7%; in assay [6], 94.1%. Moreover, the figures for the growth in [10], in assay [8] and in assay [9] were 104%, 91% and 88.1%, respectively.
Regarding `CCCNC(=O)Oc1ccc(/C(=C(\C)c2ccccc2)c2ccc(OCCN3CCCCC3)cc2)cc1`, the growth in assay [1] was 9.19% (active); in assay [2], 57.7%; in assay [3], 75.3%; in assay [4] it was 78.2%; in assay [5] it was 83%; in assay [6], 79.3%. Further, the results for the growth in assay [7], in assay [8] and in assay [9] were 84.8%, 66.8% and 77.2%, respectively.
As to `CCN1C(=O)N(CC)C2C1NN=c1s/c(=C3\C(=O)Nc4ccccc43)c(=O)n12` (stereo not drawn), the growth in assay [1] is 18.4%; in assay [2] it was 36.9%; in assay [3], 31.6%; in assay [4], 50.6%; in [5], 51.1%; in assay [6], 18.4%. Besides, the growth in [7] is 35.2%; in assay [8], 13.2%; in [9], 42%.
Take `COc1ccc(NC(=O)c2sc3nc(C)c(C(O)c4ccc(OC)cc4)cc3c2N)cc1` (stereo not drawn): the growth is 4.21% (active) in assay [1]; 39.8% in assay [2]; 20.4% in assay [3]; 50.6% in assay [4]; 50.4% in [5]; 38.5% in assay [6]. The values for the growth in [10], in assay [8] and in assay [9] were 16.7%, 20.1% and 16.1%, respectively.
With `O=C(Nc1ccc2ncnc(Nc3ccc(Oc4cccc(F)c4)c(Cl)c3)c2c1)c1ccc(CN2CCOCC2)cc1`, the growth is 18.6% in [1]; -16.4% (active) in assay [2]; 6.19% (active) in [3]; 75.5% in [4]; 20.3% in assay [5]; 18.5% in assay [6]. The figures for the growth in [10], in [8] and in assay [9] were 23.1%, 46.6% and 4.15% (active), respectively.
For the compound `CCOC(=O)c1c(SC)nn(-c2cc(=O)[nH]c3ccc(Br)cc23)c1N`, the growth is 91% in [1]; 101% in assay [2]; 95.6% in assay [3]; 112% in assay [4]; 86.2% in [5]; 98.5% in assay [6]. For the same compound, the values for the growth in [10], in assay [8] and in [9] were 105%, 91.8% and 100%, respectively.
For the compound `COc1ccc(-c2nc3sccn3c2/C=C/C(=O)c2cc(OC)c(OC)c(OC)c2)cc1`, the growth in assay [1] is 55.4%; in assay [2] it was -39.1% (active); in assay [3] it was 49.9%; in assay [4], 103%; in assay [5], 54.7%; in assay [6] it was 68.5%. The growth in assay [8] was 71.1%; in assay [9], 47.5%.
For the compound `OC1(c2ccc(Cl)c(C(F)(F)F)c2)CCN(CCCC(c2ccc(F)cc2)c2ccc(F)cc2)CC1`, the growth in [1] is -44.2% (active); in [2], -22% (active); in [3], -71.7% (active); in assay [4] it was -46.9% (active); in assay [5], -10.8% (active); in assay [7], -57.2% (active). The growth in [10] was -99.9% (active); in assay [8] it was -47% (active); in [9] it was -59.8% (active).
With `Cc1ccc(Nc2cc(=S)nc(N)[nH]2)cc1C`, the growth is 97.5% in [1]; 100% in assay [2]; 97.4% in assay [3]; 100% in assay [4]; 108% in assay [5]; 96% in [7]. Further, the growth in assay [10] is 115%; in assay [8], 98.6%; in [9], 105%.
Take `CCCCc1ccc(Nc2nnc(SCC(=O)NC(=O)NCC)s2)cc1`: the growth in assay [1] is 9.38% (active); in assay [2], 85%; in assay [3], 74.1%; in [4] it was 96.8%; in assay [5] it was 104%; in [6], 195%. Moreover, the growth in assay [10] is 104%; in assay [8], 60.6%; in assay [9], 103%.
For the compound `COC(=O)Nc1nc2ccc(C(=O)c3cccc(I)c3)cc2[nH]1`, the growth was -3.68% (active) in [1]; 7.16% (active) in assay [2]; 6.51% (active) in assay [3]; 28.6% in assay [4]; 28.3% in assay [5]; 30.3% in assay [6]. The growth was -5.1% (active) in [10], 13.6% in assay [8] and -0.725% (active) in assay [9].
With `CCNC(=S)NNC(=O)c1cc2ccc1CCc1ccc(cc1)CC2`, the growth in assay [1] was 101%; in assay [2], 102%; in assay [3] it was 102%; in [4], 96.2%; in assay [5] it was 106%; in [6], 123%. Also, the figures for the growth in assay [8] and in [9] were 102% and 101%, respectively.

For the origin of these results see PubChem BioAssay (NCI).
